Experimental data as given in ChEMBL document CHEMBL1201862, “PubChem BioAssay data set” (2004).
The whole screen tested about 15,000 sequences, of which about 620 (4.1%) were called active. Rule as the data show it: active = GI50 up to about 1.1 µM and inactive = higher. These entries were drawn from the full list. Potency and affinity values are given separately.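 Method: 48-hour compound exposure of cells in 96-well plates, five concentrations, linear interpolation of endpoints. GI50 = concentration required for 50% inhibition of growth.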

Test system: M19-MEL
Experiment: NCI tumour cell line growth inhibition, 48 h

Substance	GI50
[Bis(aminomethyl)ethylmethylsilane]tetrachloroplatinum(IV), CHEMBL2146192	1520 nM
mu-(1,7-nanodiamine-N,N')bis-(cis-aminedichloroplatimum (II)), CHEMBL2146215	1360 nM
[Bis(aminomethyl)pentamethylenesilane]dichloropaltinum(II), CHEMBL2146202	5380 nM
[Bis(aminomethyl)tetramethylenesilane]dichloropaltinum(II), CHEMBL2146205	19300 nM
[Bis(aminomethyl)tetramethylenesilane]tetrachloropaltinum(IV), CHEMBL2146189	2830 nM
[Bis(aminomethyl)dimethylsilane]dichloroplatinum (II), CHEMBL2146201	15200 nM
cis-Bis[[(trimethylsilyl)methyl]amino]tetrachloroplatinum(IV), CHEMBL2146191	3370 nM
[Bis(aminomethyl)diethylsilane]tetrachloroplatinum(IV), CHEMBL2146203	2030 nM
[Bis(aminomethyl)pentamethylenesilane]tetrachloropaltinum(IV), CHEMBL2146204	2240 nM
[Bis(aminomethyl)dimethylsilane]tetrachloroplatinum(IV), CHEMBL2146190	3120 nM
